Inconclusive results are not listed. The source made the active and inactive calls. Rule for the calls, unless noted: active = hit-call score of the fitted dose curve at least 0.9, where 1 is the maximum; inactive = score below 0.9.

Sequence of human Peroxisome Proliferator-activated Receptor alpha (PPARa), PPARA (gene 5465) (Q07869 whole entry, looked up): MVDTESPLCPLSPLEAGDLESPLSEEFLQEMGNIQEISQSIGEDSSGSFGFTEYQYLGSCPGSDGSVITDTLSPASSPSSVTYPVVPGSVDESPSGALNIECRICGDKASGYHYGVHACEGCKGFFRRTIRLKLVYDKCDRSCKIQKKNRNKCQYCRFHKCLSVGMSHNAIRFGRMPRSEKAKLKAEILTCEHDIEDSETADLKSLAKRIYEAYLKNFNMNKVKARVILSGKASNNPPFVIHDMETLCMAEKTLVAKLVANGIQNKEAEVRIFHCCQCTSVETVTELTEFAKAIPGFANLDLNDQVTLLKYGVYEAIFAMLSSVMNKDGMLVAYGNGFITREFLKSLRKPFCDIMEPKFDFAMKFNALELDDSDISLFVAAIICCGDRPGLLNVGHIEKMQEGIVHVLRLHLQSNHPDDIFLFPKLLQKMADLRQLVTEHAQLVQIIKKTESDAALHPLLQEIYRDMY

Read-out in the first assay: not listed separately
Description: BSK_3C_uPAR: BioMAP Diversity Plus: 3C Assay for Urokinase-type plasminogen activator receptor (uPAR) Biomarker Activity (AID 2282998). Particulars: BioMAP 3C HUVEC, uPAR biomarker ELISA; actives raise or lower the signal. Summed up:
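Dose primary human umbilical vein endothelial cells, incubate 24 h, measure cell-surface uPAR by ELISA, then fit the signal in both directions against the DMSO negative control.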
As to `CC(=O)OC(c1ccccc1)C(Cl)(Cl)Cl` (configuration not stated), the outcome was inactive.
`ClC1=C(Cl)[C@]2(Cl)[C@H]3[C@H]([C@H]4C=C[C@H]3C4)[C@@]1(Cl)C2(Cl)Cl`: the concentration at half-maximal activity (AC50) is 3.97 µM (active).
Consider `CCOP(=S)(OCC)Oc1ccc(S(C)=O)cc1` (configuration not stated), for which the outcome was inactive.
For the compound `CCCCCCCCC(=O)NCc1ccc(O)c(OC)c1`, the result was inactive.
As for `ClC1(Cl)C2(Cl)C3(Cl)C4(Cl)C(Cl)(Cl)C5(Cl)C3(Cl)C1(Cl)C5(Cl)C24Cl` (configuration not stated), the outcome was inactive.
For the compound `Nc1cccc2ccccc12`, the outcome was inactive.
With `CC(=O)C(Cl)C(=O)N(C)C` (configuration not stated), the AC50 is 30.1 µM (active).
Still for that read-out and setting: the figure for `ClC(Cl)=C(Cl)C(Cl)=C(Cl)Cl` is 32.4 µM (active).
In the case of `CCC(=O)C(CC(C)N(C)C)(c1ccccc1)c1ccccc1` (configuration not stated), the outcome was inactive.
Consider `COC(=O)Cc1ccccc1`, for which the outcome was inactive.
On to `Oc1cccc2cccnc12`, for which the outcome was inactive.
With `O=S(=O)(c1ccc(Cl)cc1)c1ccc(Cl)cc1`, the outcome was inactive.
The same measure, in the same setting: the entry for `CC1(C)Cc2cccc(O)c2O1` is “inactive”; for `NC(=S)Nc1ccccc1` it is “inactive”.
Regarding `Nc1ccc(-c2ccc(N)c(Cl)c2)cc1Cl`, the AC50 was 6.24 µM (active).
The same measure, in the same setting: the figure for `COP(=S)(OC)Oc1ccc(Sc2ccc(OP(=S)(OC)OC)cc2)cc1` is 20 µM (active).
Take `ClCC(Cl)CCl`: the result was inactive.

Read-out in a further assay: not listed separately
Description: BSK_3C_VCAM1: BioMAP Diversity Plus: 3C Assay for Vascular cell adhesion molecule 1 (VCAM1) Biomarker Activity (AID 2282999). Particulars: BioMAP 3C HUVEC, VCAM1 ELISA, cytokine-stimulated; actives raise or lower the signal. Summed up: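 Human umbilical vein endothelial cells (3C system), biomarker read by ELISA 24 h after dosing; bidirectional fit against DMSO baseline. Cytotoxicity tracked by SRB total-protein staining in parallel cultures at biomarker time.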
`CC(=O)OC(c1ccccc1)C(Cl)(Cl)Cl` (configuration not stated): the outcome was inactive.
In the case of `ClC1=C(Cl)[C@]2(Cl)[C@H]3[C@H]([C@H]4C=C[C@H]3C4)[C@@]1(Cl)C2(Cl)Cl`, the AC50 was 3.97 µM (active).
For the compound `CCOP(=S)(OCC)Oc1ccc(S(C)=O)cc1` (configuration not stated), the outcome was inactive.
As to `CCCCCCCCC(=O)NCc1ccc(O)c(OC)c1`, the outcome was inactive.
As to `ClC1(Cl)C2(Cl)C3(Cl)C4(Cl)C(Cl)(Cl)C5(Cl)C3(Cl)C1(Cl)C5(Cl)C24Cl` (configuration not stated), the result was inactive.
On to `Nc1cccc2ccccc12`, for which the result was inactive.
Regarding `CC(=O)C(Cl)C(=O)N(C)C` (configuration not stated), the AC50 was 20 µM (active).
Consider `ClC(Cl)=C(Cl)C(Cl)=C(Cl)Cl`, for which the AC50 is 29.2 µM (active).
For `CCC(=O)C(CC(C)N(C)C)(c1ccccc1)c1ccccc1` (configuration not stated), the result was inactive.
Still for that read-out and setting: the entry for `COC(=O)Cc1ccccc1` is “inactive”.
Turning to `Oc1cccc2cccnc12`, the AC50 was 10.4 µM (active).
Consider `O=S(=O)(c1ccc(Cl)cc1)c1ccc(Cl)cc1`, for which the result was inactive.
On to `CC1(C)Cc2cccc(O)c2O1`, for which the outcome was inactive.
Regarding `NC(=S)Nc1ccccc1`, the outcome was inactive.
Still for that read-out and setting: the entry for `Nc1ccc(-c2ccc(N)c(Cl)c2)cc1Cl` is “inactive”; for `COP(=S)(OC)Oc1ccc(Sc2ccc(OP(=S)(OC)OC)cc2)cc1` it is “inactive”.
Still for that read-out and setting: the entry for `ClCC(Cl)CCl` is “inactive”.

Read-out in a further assay: not listed separately
Description: BSK_4H_Eotaxin3: BioMAP Diversity Plus: 4H Assay for Eotaxin 3 Biomarker Activity (AID 2283000).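 For outcome: CCL26 protein level quantified by ELISA in parallel with SRB cytotoxicity check.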 Particulars: primary human endothelial cells (HUVEC); actives raise or lower the signal. Summed up: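 Eotaxin-3 (CCL26) levels were measured by ELISA in HUVEC primary cultures 24 h post-dosing. Gain or loss of signal was fitted in both directions, with DMSO serving as baseline and negative control.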
In the case of `CC(=O)OC(c1ccccc1)C(Cl)(Cl)Cl` (configuration not stated), the outcome was inactive.
For the compound `ClC1=C(Cl)[C@]2(Cl)[C@H]3[C@H]([C@H]4C=C[C@H]3C4)[C@@]1(Cl)C2(Cl)Cl`, the AC50 is 20 µM (active).
As to `Nc1cccc2ccccc12`, the result was inactive.
On to `CCC(=O)C(CC(C)N(C)C)(c1ccccc1)c1ccccc1` (configuration not stated), for which the result was inactive.
As for `Oc1cccc2cccnc12`, the AC50 was 2.69 µM (active).
For the compound `CC1(C)Cc2cccc(O)c2O1`, the outcome was inactive.
`COP(=S)(OC)Oc1ccc(Sc2ccc(OP(=S)(OC)OC)cc2)cc1`: the AC50 is 20 µM (active).

A further assay concerns the target human Peroxisome Proliferator-activated Receptor alpha (PPARa), PPARA (gene 5465) (UniProt Q07869). Put plainly: ATG_PPARa_TRANS: Attagene TRANS-FACTORIAL HepG2 Assay for human Peroxisome Proliferator-activated Receptor alpha (PPARa) (AID 2283001; active = hit-call score of the fitted dose curve at least 0.9, where 1 is the maximum;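 for AC50: potency for gain of reporter signal over DMSO so agonist or activator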).
Details: not given
In a few lines: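 HepG2 cells transiently transfected with multiplexed GAL4-UAS reporters driven by exogenous chimeric NR-Gal4 proteins; reporter mRNA measured after 24 h dosing. Read-out by RT-PCR, 6-FAM labelling, HpaI digestion and capillary electrophoresis; gain of signal versus DMSO.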
In the case of `C[C@]12CC[C@H](O)CC1=CC[C@@H]1[C@@H]2CC[C@]2(C)C(=O)CC[C@@H]12`, the result was inactive.
Regarding `CC(=O)OC(c1ccccc1)C(Cl)(Cl)Cl` (configuration not stated), the result was inactive.
Same read-out and setting: the entry for `CCCCCCCCC(=O)NCc1ccc(O)c(OC)c1` is “inactive”.
`COc1ccc(C=O)cc1OC`: the outcome was inactive.
Turning to `CCc1ccccc1N`, the result was inactive.
Take `Nc1cccc2ccccc12`: the outcome was inactive.
As to `O=CC=O`, the compound was called inactive.
With `CC(=O)C(Cl)C(=O)N(C)C` (configuration not stated), the compound was called inactive.
As to `O=C(Cc1ccccc1)c1ccccc1`, the result was inactive.
As to `CCC(=O)C(CC(C)N(C)C)(c1ccccc1)c1ccccc1` (configuration not stated), the outcome was inactive.
Regarding `C=CCc1ccc(OC)cc1`, the outcome was inactive.
Same read-out and setting: the entry for `COC(=O)Cc1ccccc1` is “inactive”; for `Oc1cccc2cccnc12` it is “inactive”; for `NC(=S)Nc1ccccc1` it is “inactive”.
In the case of `CC1(C)CCC(Cc2ccc(Cl)cc2)C1(O)Cn1cncn1` (configuration not stated), the result was inactive.
`Nc1ccc(-c2ccc(N)c(Cl)c2)cc1Cl`: the call was inactive.
Turning to `C1CCC(NC2CCCCC2)CC1`, the compound was called inactive.
On to `COP(=S)(OC)Oc1ccc(Sc2ccc(OP(=S)(OC)OC)cc2)cc1`, for which the AC50 is 22.7 µM (active).
As for `Cc1ccc(N)cc1Cl`, the outcome was inactive.
`CC(=O)C=C(C)C`: the outcome was inactive.

The target in another assay is human Peroxisome Proliferator-activated Receptor delta (PPARd), PPARD (gene 5467) (UniProt Q03181). Description: ATG_PPARd_TRANS: Attagene TRANS-FACTORIAL HepG2 Assay for human Peroxisome Proliferator-activated Receptor delta (PPARd) (AID 2283002; active = hit-call score of the fitted dose curve at least 0.9, where 1 is the maximum).
Sequence of human Peroxisome Proliferator-activated Receptor delta (PPARd), PPARD (gene 5467) (Q03181 whole entry, looked up): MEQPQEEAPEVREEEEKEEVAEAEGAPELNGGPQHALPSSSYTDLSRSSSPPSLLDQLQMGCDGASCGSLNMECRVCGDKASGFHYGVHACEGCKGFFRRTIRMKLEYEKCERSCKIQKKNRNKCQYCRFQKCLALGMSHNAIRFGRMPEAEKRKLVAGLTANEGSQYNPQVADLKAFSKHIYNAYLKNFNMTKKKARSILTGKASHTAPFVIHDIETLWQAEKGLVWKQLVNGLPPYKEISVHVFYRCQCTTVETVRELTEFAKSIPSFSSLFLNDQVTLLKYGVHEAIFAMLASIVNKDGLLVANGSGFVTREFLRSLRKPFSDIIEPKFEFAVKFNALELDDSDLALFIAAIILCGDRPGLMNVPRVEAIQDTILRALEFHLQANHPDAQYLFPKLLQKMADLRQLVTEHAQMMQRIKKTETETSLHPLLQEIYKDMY
Details: not given
In a few lines: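 Fluorescence from capillary electrophoresis of labelled RT-PCR reporter fragments gives the signal; DMSO sets baseline. Cells: HepG2 transiently carrying GAL4-UAS reporter units plus chimeric nuclear receptor-Gal4 proteins, exposed to chemicals for 24 h.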
As to `CC(=O)OC(c1ccccc1)C(Cl)(Cl)Cl` (configuration not stated), the result was inactive.
Turning to `CCOP(=S)(OCC)Oc1ccc(S(C)=O)cc1` (configuration not stated), the result was inactive.
As to `CCCCCCCCC(=O)NCc1ccc(O)c(OC)c1`, the call was inactive.
`ClC1(Cl)C2(Cl)C3(Cl)C4(Cl)C(Cl)(Cl)C5(Cl)C3(Cl)C1(Cl)C5(Cl)C24Cl` (configuration not stated): the result was inactive.
Same read-out and setting: the entry for `O=CC=O` is “inactive”.
Consider `CC(=O)C(Cl)C(=O)N(C)C` (configuration not stated), for which the call was inactive.
With `ClC(Cl)=C(Cl)C(Cl)=C(Cl)Cl`, the result was inactive.
`O=C(Cc1ccccc1)c1ccccc1`: the result was inactive.
The same measure, in the same setting: the entry for `CCCCOCCOC(C)=O` is “inactive”; for `COC(=O)Cc1ccccc1` it is “inactive”.
Regarding `Oc1cccc2cccnc12`, the call was inactive.
Turning to `O=S(=O)(c1ccc(Cl)cc1)c1ccc(Cl)cc1`, the outcome was inactive.
Regarding `NC(=S)Nc1ccccc1`, the result was inactive.
For `CC1(C)CCC(Cc2ccc(Cl)cc2)C1(O)Cn1cncn1` (configuration not stated), the compound was called inactive.
As for `COP(=S)(OC)Oc1ccc(Sc2ccc(OP(=S)(OC)OC)cc2)cc1`, the compound was classed as inactive.
Regarding `ClCC(Cl)CCl`, the compound was classed as inactive.

What is called AC50 is the midpoint of the concentration-response curve, whichever way the signal moves.

The values above are taken from PubChem BioAssay (EPA / NIEHS).
